# Active and inactive are the calls of the source.
# Legend:
# [1] = tested on: Human papillomavirus type 1a protein E7 (residues 44-93); test: HPV1a E7 fragment binders on microarrays, primary screen, biochemical, small-molecule microarray, residues 44-93, 635 nm fluorescence (AID 1108); settings: small-molecule microarray binding, fluorescence 635 nm; higher = more signal;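 also: E7 fragment applied at 1 µg/mL in TBST for 1 h at 4 C; score combines spot fluorescence with its signal to noise ratio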
# [2] = modulators of HCV replicon luciferase signal, primary screen, HCV replication inhibitor project, Huh7 cells, luciferase reporter (AID 1109); settings: 48 h, higher = more signal;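 also: huh7 hepatoma cells harbouring a luciferase neomycin HCV replicon reporter; luciferase luminescence as measure of HCV replicon replication; test concentration not given here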
# [3] = biological target: Left-right determination factor 2 (Homo sapiens) (UniProt O00292); test: LEFTY2 binders on small-molecule microarrays, primary screen, biochemical, small-molecule microarray, 635 nm fluorescence scan (AID 1110); settings: LEFTY2 binding, higher = more signal
# Sequence of Left-right determination factor 2 (Homo sapiens) (O00292 whole entry, looked up): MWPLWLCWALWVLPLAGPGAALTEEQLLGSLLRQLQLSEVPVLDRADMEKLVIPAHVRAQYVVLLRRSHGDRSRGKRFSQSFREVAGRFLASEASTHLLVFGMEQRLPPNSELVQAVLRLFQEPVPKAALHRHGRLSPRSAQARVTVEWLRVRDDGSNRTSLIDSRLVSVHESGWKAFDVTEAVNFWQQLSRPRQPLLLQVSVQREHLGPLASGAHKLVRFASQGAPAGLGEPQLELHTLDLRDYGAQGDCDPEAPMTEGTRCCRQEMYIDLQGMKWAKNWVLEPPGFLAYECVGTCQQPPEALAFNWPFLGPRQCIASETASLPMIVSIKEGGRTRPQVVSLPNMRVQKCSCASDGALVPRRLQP
# [4] = biological target: Calmodulin-1 (Homo sapiens) (UniProt P0DP23); test: CALM1 binders on microarrays, EGTA buffer, profiling panel, biochemical, small-molecule microarray, Cy5-labelled CALM1 (AID 1111); settings: Cy5-CALM1 binding fluorescence, higher = more signal;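 also: labelled calmodulin applied in Tris saline Tween buffer holding calcium plus EGTA and DTT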
# [5] = biological target: Calmodulin-1 (Homo sapiens) (UniProt P0DP23); test: calcium-bound CALM1 binders on microarrays, profiling panel, artefact control for SMM control-protein annotation, biochemical, small-molecule microarray, Cy5-labelled CALM1, plus calcium (AID 1112); settings: Cy5-CALM1 binding fluorescence, higher = more signal;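 also: score merges spot fluorescence with signal to noise from triplicate slides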
# [6] = small-molecule microarray binders of probe aWnt5a, primary screen, biochemical, biotinylated probe, 635/667 nm fluorescence (AID 1113); settings: higher = more signal;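 also: score merges 667 nm fluorescence intensity with signal-to-noise per printed feature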
# [7] = small-molecule microarray binders of probe aShh, primary screen, biochemical, biotinylated probe, 635/667 nm fluorescence (AID 1114); settings: higher = more signal;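 also: probe is biotin-labelled aShh protein from a stem cell growth factor screen; measures binding of labelled protein to compounds printed on the slide; score merges feature fluorescence at 667 nm with signal-to-noise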
# [8] = small-molecule microarray binders of probe aNog, primary screen, biochemical, biotinylated probe, 635/667 nm fluorescence (AID 1115); settings: higher = more signal;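 also: probe is biotinylated aNog protein used at 0.15 µg/mL for 1 h at 4 C; z-score combines 667 nm fluorescence of each spot with its signal to noise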
# [9] = biological target: Torsin-1A-interacting protein 1 (Homo sapiens) (UniProt Q5JTV8); test: LAP1 binders from COS7 cell lysate, primary screen, small-molecule microarray, 635/667 nm fluorescence (AID 1116); settings: COS7-hLAP1 lysate binding, 635 nm fluorescence, higher = more signal
# Sequence of Torsin-1A-interacting protein 1 (Homo sapiens) (Q5JTV8 whole entry, looked up): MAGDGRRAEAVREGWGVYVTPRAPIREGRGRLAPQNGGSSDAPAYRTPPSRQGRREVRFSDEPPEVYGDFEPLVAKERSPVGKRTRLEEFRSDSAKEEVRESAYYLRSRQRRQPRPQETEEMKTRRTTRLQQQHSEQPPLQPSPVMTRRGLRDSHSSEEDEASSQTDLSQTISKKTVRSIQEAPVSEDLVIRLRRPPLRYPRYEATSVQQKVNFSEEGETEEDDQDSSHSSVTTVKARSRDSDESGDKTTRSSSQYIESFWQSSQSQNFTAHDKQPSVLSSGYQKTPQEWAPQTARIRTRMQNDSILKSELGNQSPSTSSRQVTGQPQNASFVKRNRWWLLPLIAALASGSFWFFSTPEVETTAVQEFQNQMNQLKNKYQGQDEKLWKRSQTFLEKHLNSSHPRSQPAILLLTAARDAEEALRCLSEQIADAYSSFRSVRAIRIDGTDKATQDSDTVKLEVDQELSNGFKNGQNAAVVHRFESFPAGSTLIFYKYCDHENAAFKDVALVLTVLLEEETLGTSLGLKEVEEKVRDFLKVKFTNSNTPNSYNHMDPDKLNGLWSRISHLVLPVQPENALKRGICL
# [10] = biological target: Alpha-bungarotoxin (Bungarus multicinctus) (UniProt P60615); test: alpha-bungarotoxin binders on microarray, profiling panel, artefact control for SMM control protein annotation, biochemical, small-molecule microarray, Alexa647 label, 635/667 nm fluorescence (AID 1117); settings: alpha-BTX-A647 binding fluorescence, higher = more signal
# Sequence of Alpha-bungarotoxin (Bungarus multicinctus) (P60615 whole entry, looked up): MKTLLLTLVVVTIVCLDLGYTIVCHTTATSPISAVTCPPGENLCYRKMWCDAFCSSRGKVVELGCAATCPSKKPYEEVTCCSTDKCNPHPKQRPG
# [11] = biological target: Albumin (Bos taurus) (UniProt P02769); test: bovine serum albumin binders on microarray, profiling panel, artefact control for SMM control protein annotation, biochemical, small-molecule microarray, Alexa647 label, 635/667 nm fluorescence (AID 1118); settings: BSA-A647 binding, fluorescence 635 nm, higher = more signal;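 also: score merges 667 nm emission intensity and signal-to-noise per printed compound spot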
# Sequence of Albumin (Bos taurus) (P02769 whole entry, looked up): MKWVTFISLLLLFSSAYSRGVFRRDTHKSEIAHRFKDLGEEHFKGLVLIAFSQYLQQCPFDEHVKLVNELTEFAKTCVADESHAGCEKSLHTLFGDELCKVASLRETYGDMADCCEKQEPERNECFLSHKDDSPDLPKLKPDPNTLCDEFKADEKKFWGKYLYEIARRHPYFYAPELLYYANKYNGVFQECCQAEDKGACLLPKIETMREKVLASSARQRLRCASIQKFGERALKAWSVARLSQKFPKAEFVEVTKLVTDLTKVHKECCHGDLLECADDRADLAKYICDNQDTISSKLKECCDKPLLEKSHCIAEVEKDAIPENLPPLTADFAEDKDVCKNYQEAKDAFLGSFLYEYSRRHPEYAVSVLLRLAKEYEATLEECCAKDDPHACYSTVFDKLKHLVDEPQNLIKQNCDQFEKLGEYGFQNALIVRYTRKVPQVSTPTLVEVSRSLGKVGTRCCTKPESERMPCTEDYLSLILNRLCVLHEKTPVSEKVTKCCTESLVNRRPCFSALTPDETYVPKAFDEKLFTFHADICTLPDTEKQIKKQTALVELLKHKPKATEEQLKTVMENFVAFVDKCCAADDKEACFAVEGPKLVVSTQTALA
# [12] = small-molecule microarray binders of probe aXIP, primary screen, biochemical, NeuroSMM set, 635/667 nm fluorescence (AID 1119); settings: higher = more signal, called active from +8 up or from −8 down;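 also: probe is the protein aXip251-270 applied at 1 µg/mL to compound-printed slides; binding of probe to printed compounds measured as 667 nm fluorescence plus signal to noise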
# [13] = small-molecule binders of probe aNOTCH3, primary screen, biochemical, small-molecule microarray, 635/667 nm fluorescence (AID 1120); settings: higher = more signal;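 also: probe is a biotin-tagged antibody raised against NOTCH3 rather than NOTCH3 protein; score merges spot fluorescence near 667 nm with spot signal to noise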
# [14] = small-molecule binders of probe aNOTCH2, primary screen, biochemical, small-molecule microarray, 635/667 nm fluorescence (AID 1121); settings: higher = more signal;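 also: score merges feature fluorescence read at 667 nm with its signal to noise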
# [15] = biological target: Carbonic anhydrase 2 (Homo sapiens) (UniProt P00918); test: CAII small-molecule binders, profiling panel, biochemical, small-molecule microarray, Alexa647-labelled CAII (AID 1122); settings: CAII-A647 binding fluorescence, higher = more signal
# [16] = COS7 lysate on small-molecule microarray, probe aHis, 635 nm (AID 1123); settings: COS7 cell lysate, fluorescence, higher = more signal;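 also: z-score combines 667nm fluorescence intensity with signal-to-noise per printed compound spot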
# [17] = compound binding in COS7 lysate, probe aLAP1, primary screen, cell lysate, small-molecule microarray (AID 1124); settings: probe aLAP1, fluorescence, higher = more signal;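 also: lysate comes from COS7 cells expressing LAP1 and is applied at 0.3 µg/mL; score merges spot fluorescence near 667 nm with signal-to-noise over triplicate slides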
# [18] = tested on: Sam68 (KHDRBS1); test: Sam68 small-molecule binders, primary screen, biochemical, small-molecule microarray, 635 nm fluorescence (AID 1125); settings: small-molecule microarray binding, higher = more signal;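 also: score merges 667 nm channel intensity with signal to noise over triplicate slides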
# [19] = tested on: Chordin-like protein 2 (CHRDL2); test: CHRDL2 small-molecule binders, primary screen, biochemical, small-molecule microarray, 635 nm fluorescence (AID 1126); settings: small-molecule microarray binding, fluorescence 635 nm; higher = more signal;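 also: printed compound slides probed with Chrdl2 protein at 4 µg/mL for 1 h at 4 C; score merges 667 nm emission intensity with signal to noise over three replicate slides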
# [20] = biological target: Concanavalin-A (Canavalia ensiformis) (UniProt P02866); test: ConA small-molecule binders, primary screen, artefact control for SMM control protein annotation, biochemical, small-molecule microarray, Alexa647 label, 635 nm (AID 1127); settings: ConA-A647 binding fluorescence, higher = more signal;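 also: z combines 667 nm emission intensity with signal-to-noise across three replicate slides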
# Sequence of Concanavalin-A (Canavalia ensiformis) (P02866 whole entry, looked up): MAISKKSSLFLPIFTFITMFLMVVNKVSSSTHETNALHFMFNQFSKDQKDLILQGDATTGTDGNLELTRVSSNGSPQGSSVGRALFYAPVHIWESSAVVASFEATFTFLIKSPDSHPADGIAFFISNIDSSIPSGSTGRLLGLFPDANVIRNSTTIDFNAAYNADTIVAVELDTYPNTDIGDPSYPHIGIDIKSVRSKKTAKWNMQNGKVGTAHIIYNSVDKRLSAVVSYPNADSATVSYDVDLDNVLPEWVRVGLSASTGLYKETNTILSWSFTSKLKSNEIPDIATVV
SMILES,composite z-score [1],z-score [2],composite z-score [3],composite z-score [4],composite z-score [5],composite z-score [6],composite z-score [7],composite z-score [8],composite z-score [9],composite z-score [10],composite z-score [11],composite Z-score [12],composite z-score [13],composite z-score [14],composite z-score [15],composite z-score [16],composite z-score [17],composite z-score [18],composite z-score [19],composite z-score [20]
COc1ccc(COC(=O)NN=C2C[C@@H](O)[C@@H](O)[C@@H]3[C@@H]4C(=O)N(c5ccc(F)cc5F)C(=O)[C@@H]4CC[C@@H]23)cc1,-0.0514,-0.76,-0.151,0.0539,-0.325,-0.096,-0.221,0.041,0.599,0.626,0.688,-0.0662 (inactive),0.112,-0.14,-0.416,-0.413,-0.2,-0.356,-0.0448,0.454
CCOC(=O)CCN1C(=O)[C@H]2[C@H]3[C@H](O)[C@H](O)CC(=NOCc4ccccc4)[C@@H]3CC[C@H]2C1=O,-0.482,-1.08,0.591,-0.138,-0.848,-0.0125,-0.243,0.107,-0.0594,0.419,0.762,0.415 (inactive),-0.0996,-0.199,0.381,0.317,0.784,0.37,0.116,0.246
O=C1O[C@@H](c2ccccc2)[C@@H](c2ccccc2)N2[C@@H](c3ccc(O)cc3)[C@]3(C(=O)Nc4ccccc43)[C@@H](C(=O)O)[C@H]12,1.02,-0.996,-0.6,0.64,0.212,-0.174,-0.793,0.0156,0.98,-0.0356,0.592,1.76 (inactive),-0.0903,-0.1,0.59,1.45,0.448,1.33,-0.903,0.666
NCCCCCNC(=O)[C@@H]1C[C@@H]2C(=O)N3CCC[C@H]3C(=O)N2[C@@H]1c1cccc(OCCO)c1,0.933,-1.03,0.781,1.38,0.929,0.0024,0.315,1.55,1.72,0.482,0.533,1.34 (inactive),0.453,0.294,0.659,1.68,1.09,1.19,1.14,1
COC(=O)CC=C[C@H](C)[C@@H](OCc1ccccc1Br)C(C)C,-0.261,0.0087,0.551,-0.354,-0.679,-0.0417,-0.138,-0.333,-0.173,1.54,-0.0311,-0.0469 (inactive),-0.0343,-0.113,-0.279,0.164,0.0326,-0.385,0.382,0.112
CC(=O)OC[C@H]1O[C@@H](ON=C(C)CCN2CCc3nc(-c4ccccc4)c(-c4ccccc4)cc3C2)[C@H](OC(C)=O)[C@@H](OC(C)=O)[C@@H]1OC(C)=O,1.32,-2.07,0.687,0.328,-0.697,0.0215,-0.0362,-0.295,0.358,0.74,0.507,-0.0295 (inactive),0.12,-0.156,0.16,0.614,0.717,1.3,0.346,0.878
COc1cccc([C@H]2Oc3ccc(OC)cc3C(=NOC(C)CN3CCCc4nc(C)c(C)cc43)[C@@H]2O)c1 (stereo not given in full),-0.508,-1.12,0.37,-0.789,-0.582,-0.0286,0.151,-0.135,0.74,-0.618,-0.605,0.904 (inactive),0.119,-0.0527,0.431,0.298,0.532,1.14,0.414,-1.16
CCCNC(=O)[C@@H]1c2ccccc2C(=O)N(Cc2ccccc2Cl)[C@H]1c1ccc(CO)cc1,1.22,-0.656,0.531,0.936,0.375,-0.0203,-0.0769,0.546,0.598,0.726,0.414,-0.231 (inactive),-0.0794,-0.0631,0.585,1.86,0.779,1.3,0.36,1.13
COc1ccccc1CN1C(=O)c2ccccc2[C@@]2(Cc3ccccc3N(C(C)C)C2=O)[C@@H]1c1ccc(CO)cc1,-0.0853,-0.318,-0.88,-0.37,-0.772,-0.12,-0.0553,0.005,-0.509,1.12,0.282,0.0371 (inactive),-0.0581,-0.117,-0.0384,0.209,0.21,-0.067,-0.381,0.262
CC(C)N1CC=CC23O[C@@H]4C=CCCOC(=O)C4[C@H]2C(=O)N(CCCCCCO)[C@@H]3C1=O (stereo not given in full),-0.558,-0.845,-1.39,-0.0847,0.749,-0.252,-0.221,0.0432,-0.423,-0.866,-0.176,0.0157 (inactive),-0.193,0.109,0.439,-0.425,0.753,-0.952,-1.71,-0.428
O=C(CS)NCCCCCNC(=O)[C@@H]1C[C@@H]2C(=O)N[C@@H](Cc3ccccc3)C(=O)N2[C@@H]1c1ccc(O)cc1,0.985,-0.374,0.514,0.283,-0.11,0.0004,0.149,-0.122,0.858,1.48,-0.814,0.346 (inactive),-0.0647,-0.0756,0.674,1.37,0.154,1.3,0.617,0.874
CN1C(=O)C2C(C1=O)C1C=C(CCCO)C2C(c2ccc(CN3CCCC3)cc2)N1C (stereo not given),-0.0161,-0.259,0.175,-0.573,-0.0923,-0.148,-0.273,0.171,0.0993,0.0035,-0.356,-0.816 (inactive),-0.068,-0.0907,-0.221,-0.377,0.0357,0.239,0.0976,-0.56
COC(=O)[C@H](C)NC(=O)CCC1CC(OC(=O)NCCc2ccc(F)cc2)CC2(CCCC(COC(=O)NCC(c3ccccc3)c3ccccc3)O2)O1 (stereo not given in full),1.39,-0.375,0.386,0.084,-0.443,-0.124,0.0062,-0.152,0.516,0.853,0.675,0.269 (inactive),-0.0932,-0.1,0.343,1.44,0.031,1.22,0.17,0.714
Cc1ccc(S[C@]2(C(=O)NCC(F)(F)F)CC(=O)N(Cc3ccccc3Cl)[C@@H]2c2ccc(CO)cc2I)cc1,0.859,-1.16,-0.692,-0.391,-0.0928,-0.12,-0.0035,-0.383,-0.373,2.06,-0.937,0.0162 (inactive),-0.133,-0.134,0.796,1.56,-0.49,0.0712,-1.04,-0.275
CC(C)C[C@@H]1NC(=O)[C@H]2C[C@@H](C(=O)NCCCCCCN(C)C)[C@@H](c3cccc(OCCO)c3)N2C1=O,1.24,0.35,1.38,-2.44,-1.26,-0.0792,0.108,-0.216,2.04,1.61,-0.615,2.07 (inactive),0.16,-0.153,0.557,2.81,1.44,1.31,1.47,1.09
C=CCOC(=O)[C@H]1[C@@H]2C(=O)O[C@@H](c3ccccc3)[C@@H](c3ccccc3)N2[C@@H](c2ccc(OCCOC(=O)[C@H]3C[C@H]4C(=O)N5CCC[C@H]5C(=O)N4[C@H]3c3cccc(OCCO)c3)cc2)[C@]12C(=O)Nc1ccc(I)cc12,1.43,-0.38,1.29,2,0.977,0.995,1.97,2.7,3.33,1.69,0.898,1.9 (inactive),1.36,0.554,0.879,3.06,1.25,1.29,1.24,1.23
CCc1cccc(NC(=O)O[C@H]2[C@H](OC(=O)Nc3ccc4c(c3)OCO4)[C@@H](OC(=O)Nc3ccc4c(c3)OCO4)[C@@H](OC)O[C@@H]2CO)c1,1.4,-0.717,0.645,0.779,-1.12,0.0136,0.214,-0.229,0.577,0.545,0.539,0.108 (inactive),0.42,-0.0714,0.645,2.42,0.665,1.29,0.463,0.638
CC(C)=CCCC(C)=CCON=C1[C@H]2CCn3c(=O)n(Cc4cc5c(cc4Cl)OCO5)c(=O)n3[C@H]2[C@H](O)[C@@H]2O[C@H]12,-0.118,-0.78,0.463,-0.175,-0.591,0.0388,-0.138,-0.181,0.989,-0.112,-0.0415,-0.116 (inactive),0.204,-0.131,-0.158,-0.605,0.0561,-0.218,1.08,0.598
C=C(/C(=C/C[C@H](OC(C)=O)c1ccc(OCCO)cc1)c1cnc2ccccc2c1)C(C)C,1.41,-1.38,1.06,0.295,-0.184,0.117,-0.0917,-0.243,0.782,0.911,-0.154,-0.229 (inactive),0.0418,-0.146,0.885,0.575,-0.315,1.3,1.2,1.09
O=C1C[C@]2(c3ccc([N+](=O)[O-])cc3)C(=O)N(CCN3CCOCC3)c3cc(CO)ccc3[C@H]2N1CC12CC3CC(CC(C3)C1)C2,-0.119,-0.544,-1.1,0.846,0.305,-0.0455,-0.0626,-0.345,0.15,1.15,0.89,0.83 (inactive),-0.185,-0.174,0.185,0.253,0.713,-0.631,-1.03,-0.163

# Source: PubChem BioAssay
